Bioassay records deposited in PubChem BioAssay by The Scripps Research Institute Molecular Screening Center.
Hits are enriched below; roughly 2.3% of the tested compounds scored in any of these assays.
CHRM1 antagonist: antagonists of human M1 muscarinic receptor | CHO-K1 hM1, Fluo-8 calcium fluorescence, ACh EC80 antagonist | inhibition, % at 3 µM | 360,000 tested, 1.3% active;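 active = percent inhibition above its own plate's cutoff, namely the mean of that plate's compound wells plus 3 SD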;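 also: peak over basal fluorescence ratio during 140 s after agonist addition; 0% = ACh EC80 plus DMSO and 100% = DMSO alone without agonist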
Target sequence (P11229 whole entry, looked up): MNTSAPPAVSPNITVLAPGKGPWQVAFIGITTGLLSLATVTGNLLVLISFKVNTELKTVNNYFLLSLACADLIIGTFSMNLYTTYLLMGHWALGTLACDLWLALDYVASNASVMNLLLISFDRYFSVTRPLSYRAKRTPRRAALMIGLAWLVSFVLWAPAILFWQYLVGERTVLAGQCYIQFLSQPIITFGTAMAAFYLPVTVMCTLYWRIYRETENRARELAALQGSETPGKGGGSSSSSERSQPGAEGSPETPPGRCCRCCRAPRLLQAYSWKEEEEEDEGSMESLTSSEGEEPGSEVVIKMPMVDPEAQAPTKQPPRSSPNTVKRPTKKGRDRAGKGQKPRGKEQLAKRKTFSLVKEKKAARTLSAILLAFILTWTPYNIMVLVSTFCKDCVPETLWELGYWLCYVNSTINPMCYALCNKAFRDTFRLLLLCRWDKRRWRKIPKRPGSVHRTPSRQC
M1 ag: activates human CHRM1 receptor; P11229; CHO-K1 hM1, Fluo-8 calcium fluorescence, agonist mode; 0% DMSO, 100% acetylcholine EC100; activation, % at 3 µM; 360,000 tested, 0.33% active;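 active = activation above the run's mean compound activation plus 3 SD, cut at about 16% in these data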;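 also: peak over basal fluorescence ratio within a 140 s kinetic read after compound addition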
M1 PAM: potentiates human M1 receptor response to acetylcholine; 360,000 tested, 0.088% active; activation, % at 3 µM; CHO-K1 hM1, Fluo-8 calcium fluorescence, ACh EC20; 0% = ACh EC20, 100% = maximal ACh; AID 588819; in the data active = activation above about 19%, passing the limit was not always enough
CHO-K1 Ca antag: M1 antagonist counterscreen hit in parental CHO-K1 cells | inhibition, % at 3 µM | 360,000 tested, 0.6% active | AID 602250 | ATP-induced calcium, Fluo-8 fluorescence;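 active = inhibition above a per-plate cutoff, the plate's mean sample inhibition plus 3 SD, cut at about 24% in these data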;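 also: 0% = DMSO plus EC80 ATP and 100% = DMSO alone without ATP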
M1 ag parental: nonselective activator or artifact in parental CHO-K1 cells | 360,000 tested, 0.48% active | activation, % at 3 µM | Fluo-8 calcium fluorescence; scaled to maximal ATP response, vehicle zero; in the data active = activation above about 15%;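 also: untransfected CHO-K1 host cells lacking M1 receptor as counterscreen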
M1 PAM parental: nonselective activator or artifact in parental CHO-K1 calcium assay | ATP EC20, Fluo-8 calcium fluorescence; 0% at ATP EC20, 100% at ATP max | activation, % at 3 µM | 360,000 tested, 0.02% active | AID 602247;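 active = activation above the run cutoff, the mean activation of all test compounds plus 3 SD, cut at about 40% in these data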;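 also: peak over basal fluorescence ratio in a 140 s read after ATP addition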
Active calls of the source: *.

SMILES	CHRM1 antagonist	M1 ag	M1 PAM	CHO-K1 Ca antag	M1 ag parental	M1 PAM parental
CCN(CC)c1ccc(/C=C2\C(=O)NC(=S)N(C)C2=O)o1	2	14	-2	1	19*	5
C[C@]12CC[C@H]3[C@@H](CCC4=CC(=O)CC[C@@]43O)[C@@H]1CCC2=O	5	-5	3	-9	2	5
COC(=O)C1=C(c2ccc(F)cc2OCc2ccccc2)C[C@@H]2CC[C@H]1N2C	13	-8	-11	-13	5	8
CCN(CC(=O)Nc1ccc(C#N)c(Cl)c1)CC(=O)NC1CCS(=O)(=O)C1 (stereo not given)	11	4	10	25*	0	-18
COc1ccc(CNCCc2ccc(Cl)cc2Cl)cc1	-12	-5	7	-10	1	25
CN(C)c1ccc(-[n+]2c(-c3ccccc3)cc(-c3ccccc3)cc2-c2ccccc2)cc1	56*	-11	-33	23	8	4
COc1cc2c(cc1OC)[C@@H]1C(=O)c3ccc4c(c3O[C@@H]1CO2)C[C@H](C(C)C)O4	34	2	-10	29*	10	-6
CCCc1cc(=O)oc2cc(OCC(=O)N3CCN(Cc4ccc5c(c4)OCO5)CC3)ccc12	-11	-3	1	-13	4	17
COC(=O)C1=C(c2cc3ccccc3o2)C[C@@H]2CC[C@H]1N2C(=O)NCc1ccc(F)cc1	67*	-12	-38	-14	0	12
CC1(C)CSC(Nc2ccc(F)c(Cl)c2)=N1	1	-4	-6	1	2	1
O=c1[nH]c(=S)n(-c2ccccc2Cl)c(O)c1C=NCCN1CCNCC1	26	39*	-13	-9	3	5
O=[N+]([O-])c1ccc(N2CCCCCC2)c2nonc12	53*	145*	-33	53*	162*	-20
N#Cc1ccc(NC(=O)CN2CCCC2)cc1Cl	-1	-5	1	-14	3	9
O=C1Nc2ccccc2C(c2ccccc2)=NC1O (stereo not given)	-14	-2	18	-17	0	4
Cc1ncc(CN2CCCC(C(=O)c3ccc(C(C)(C)C)cc3)C2)s1 (stereo not given)	87*	-10	-30	-5	7	1
CC(C)Nc1ccc(Nc2ccccc2)cc1	53*	-8	-25	3	0	2
CC1=C(O)C(=O)C=C2C1=CC=C1C2(C)CCC2(C)C3CC(C)(C(=O)O)CCC3(C)CCC12C (stereo not given)	35	0	-6	37*	6	6
Cc1ccc(C(O)(c2ccc(C)c(C)c2)C2CN3CCC2CC3)cc1C (stereo not given)	12	-9	-6	10	1	6
O=S(=O)(c1ccc(F)cc1)N1CCCCC1c1cccnc1 (stereo not given)	-5	-2	8	-2	13	10
COCc1cc(OC(=O)N(C)C)nc(-c2ccccc2)n1	-5	-4	8	-3	9	18
O=C(c1ccc(C(F)(F)F)cc1)C1CCCN(Cc2ccc(CO)o2)C1 (stereo not given)	61*	-7	-26	-9	1	10
COc1ccc(-n2nnnc2C(c2cccc(OC)c2OC)N2CCC(n3c(=O)[nH]c4ccccc43)CC2)cc1 (stereo not given)	-6	23*	8	-1	4	10
O=C(c1cccc2ccccc12)C1CCCN(C2CCC2)C1 (stereo not given)	26*	16*	-14	-2	0	16
c1ccc(Nc2ccc3ccccc3c2)cc1	12	-5	-10	0	0	4
Cc1ccc(N=C(N(C)C)P(=O)(N(C)C)N(C)C)cc1	2	-8	-1	3	0	3
CCCCn1c(O)c(C(C)=Nc2ccc3c(c2)CCC3)c(=O)[nH]c1=O	23	-2	-8	12	0	-28
O=C1C2CCN(CC2)[C@@H]1Cc1ccc2ccccc2c1O	40*	-2	-17	6	1	7
CN(C)CCN(C(=O)COc1ccc(Cl)cc1)c1nc2cc3c(cc2s1)OCO3	-15	0	16	6	0	7
O=C(c1cccc2ccccc12)C1CCCN(Cc2ccon2)C1 (stereo not given)	-7	-3	3	-11	1	8
